Measured values taken from PubChem BioAssay AID1159580 (chemical genetic matrix, 2015).
In all, about 5,500 compounds went through this assay and about 2,000 (36%) were called active. About 18% were inconclusive and are not listed. Rule as the data show it: active = normalized growth mostly below about 0.91 (no sharp cut-off); inconclusive = no clear call, values can overlap the other calls; inactive = mostly above about 0.92. The list shows a part of the results.

Test: chemical genetic growth profiling, strain panel (AID 1159580);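 also: tested at 20 µM; growth read once vehicle control cultures reached saturation at 30 °C; 1 = growth at the plate median or of vehicle wells; lower values mean less growth of the strain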
Conditions: S. cerevisiae deletion strains, growth OD
[1] = locus YAL040C, strain CLN3, stronger effect = lower value
[2] = locus YCL061C, strain MRC1 (second series), stronger effect = lower value
[3] = locus YDR363W, strain ESC2, stronger effect = lower value
[4] = locus YER002W, strain NOP16, stronger effect = lower value
[5] = locus YMR307W, strain GAS1, stronger effect = lower value
[6] = locus YNL175C, strain NOP13, stronger effect = lower value
[7] = locus YNL197C, strain WHI3, stronger effect = lower value
[8] = locus YNL224C, strain SQS1, stronger effect = lower value
[9] = locus YOR083W, strain WHI5 (second series), stronger effect = lower value
[10] = locus YPL055C, strain LGE1, stronger effect = lower value
[11] = locus YGR229C, strain SMI1, stronger effect = lower value
[12] = locus YJR075W, strain HOC1, stronger effect = lower value
[13] = locus YNL128W, strain TEP1, stronger effect = lower value
[14] = locus YNL153C, strain GIM3, stronger effect = lower value
[15] = locus YPL241C, strain CIN2, stronger effect = lower value

Measured: normalized growth

C=CCN1C[C@@H](C)N([C@H](c2ccc(C(=O)N(CC)CC)cc2)c2cccc(OC)c2)C[C@@H]1C
inactive: [1] 1.04 | [2] 1 | [3] 0.992 | [4] 0.999 | [5] 1.03 | [6] 0.995 | [7] 1.01 | [8] 1.02 | [9] 1.02 | [10] 1.01

CP(=O)(O)C1=CCNCC1
inactive: locus YAL013W, strain DEP1, stronger effect = lower value 1.03 | [1] 1 | [2] 1 | [3] 0.997 | [4] 0.997 | [11] 1.02 | [12] 1.01 | [5] 1 | [13] 0.996 | [14] 0.999 | [6] 1.01 | [7] 1.02 | [8] 1.01 | locus YNL322C, strain KRE1, stronger effect = lower value 1.01 | [9] 0.987 | [15] 1

O=c1onc2cnc3ccccc3n12
active: [14] 0.777 | [10] 0.801
inactive: [1] 0.984 | [2] 0.983 | [3] 0.893 | [4] 1 | [11] 0.939 | [12] 0.958 | [5] 0.977 | [13] 0.967 | [6] 0.999 | [7] 0.989 | [8] 0.987 | [9] 0.961 | [15] 0.999
